Reference: PubChem BioAssay
For some assays here: Entries with a potency or affinity are not part of this list. Calls of active or inactive are those of the source.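 The calls were made as follows, unless noted: active = calcium signal ratio cut to more than 3 SD under the fully stimulated control mean yet still positive, in both repeats and the primary screen; inactive = the rest.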

Experiments:
[1] = system: TRPC4 beta (transient receptor potential cation channel C4), mouse; test: TRPC4 cation channel opening, retest – cell-based, Fluo4 calcium, HEK293 TRPC4beta/mu-opioid, duplicates, 10 µM, confirmation (AID 2426;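 active = fluorescence ratio normalized to control raised more than 50% in primary screen plus both repeat runs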;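 as to activation: percent rise of integrated ratio over buffer wells lacking compound which define 0%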); settings: Fluo4 calcium fluorescence, at 10 µM; active compounds read high
[2] = system: transient receptor potential cation channel C4 beta (TRPC4), mouse; test: TRPC4 cation channel opening, second retest – cell-based, second round, Fluo4, HEK293 TRPC4beta/mu-opioid, 1 µM, confirmation (AID 2461;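 active = primary screen active and over 50% activation in each of two duplicate runs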;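 as to activation: 0% = wells without test compound as baseline of integrated fluorescence ratio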); settings: Fluo4 calcium fluorescence, at 1 µM; active compounds read high
[3] = system: TRPC4 (transient receptor potential cation channel C4 beta), mouse; test: potentiation of DAMGO EC20 TRPC4 response – cell-based, second round, Fluo-4, HEK293 TRPC4beta/mu-opioid, 1 µM, confirmation (AID 2554;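 active = primary screen hit whose fluorescence ratio, in both repeats, exceeds the weak agonist control mean by 3 SD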); settings: DAMGO EC20, Fluo-4 calcium flux, at 1 µM; active compounds read high
[4] = system: TRPC4 beta (transient receptor potential cation channel C4), mouse; test: potentiation of DAMGO EC20 TRPC4 response – cell-based, Fluo-4, HEK293 TRPC4beta/mu-opioid, confirmation (AID 2555;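 active = primary screen hit whose calcium fluorescence ratio, in both repeats, exceeds the weak agonist control mean by 3 SD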); settings: DAMGO EC20, Fluo-4 calcium flux, at 10 µM; active compounds read high
[5] = molecular target: Short transient receptor potential channel 4 (Mus musculus) (UniProt Q9QUQ5); test: blockers of DAMGO-evoked TRPC4 calcium flux – cell-based, Fluo4, HEK293 TRPC4beta/mu-opioid, confirmation (AID 2636;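 active = calcium signal cut by more than 3 SD below the full-agonist control yet still positive, in both repeats and the earlier primary screen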); settings: at 10 µM; active compounds read high
Short transient receptor potential channel 4 (Mus musculus), sequence (Q9QUQ5 whole entry, looked up): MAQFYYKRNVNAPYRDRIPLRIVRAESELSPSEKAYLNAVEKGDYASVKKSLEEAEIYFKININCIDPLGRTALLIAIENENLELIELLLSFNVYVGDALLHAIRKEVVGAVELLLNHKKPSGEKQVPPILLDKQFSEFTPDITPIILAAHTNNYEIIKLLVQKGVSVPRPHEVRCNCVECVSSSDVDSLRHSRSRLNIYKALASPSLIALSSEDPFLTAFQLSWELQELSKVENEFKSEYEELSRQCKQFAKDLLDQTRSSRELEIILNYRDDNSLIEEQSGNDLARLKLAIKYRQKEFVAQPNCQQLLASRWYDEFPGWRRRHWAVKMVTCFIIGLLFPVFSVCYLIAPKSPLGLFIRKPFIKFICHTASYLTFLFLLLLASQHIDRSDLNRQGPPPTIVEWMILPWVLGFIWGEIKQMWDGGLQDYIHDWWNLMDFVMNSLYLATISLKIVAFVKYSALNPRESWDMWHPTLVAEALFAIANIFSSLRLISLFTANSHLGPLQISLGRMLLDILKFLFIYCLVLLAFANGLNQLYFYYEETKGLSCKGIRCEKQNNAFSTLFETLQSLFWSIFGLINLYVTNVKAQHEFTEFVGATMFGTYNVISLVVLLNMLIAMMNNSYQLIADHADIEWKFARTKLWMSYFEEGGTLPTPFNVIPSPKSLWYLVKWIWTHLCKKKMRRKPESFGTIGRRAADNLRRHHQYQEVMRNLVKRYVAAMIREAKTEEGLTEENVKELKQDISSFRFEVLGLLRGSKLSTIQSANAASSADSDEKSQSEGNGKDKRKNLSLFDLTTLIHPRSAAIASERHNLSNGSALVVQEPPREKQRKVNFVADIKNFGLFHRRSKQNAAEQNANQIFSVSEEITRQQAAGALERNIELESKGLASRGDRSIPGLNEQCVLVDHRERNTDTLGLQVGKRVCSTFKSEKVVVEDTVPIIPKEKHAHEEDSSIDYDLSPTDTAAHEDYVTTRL

[6] = molecular target: Short transient receptor potential channel 4 (Mus musculus) (UniProt Q9QUQ5); test: blockers of DAMGO-evoked TRPC4 calcium flux – cell-based, second round, Fluo4, HEK293 TRPC4beta/mu-opioid, 1 µM, confirmation (AID 2637); settings: at 1 µM; active compounds read high
[7] = molecular target: Short transient receptor potential channel 4 (Mus musculus) (UniProt Q9QUQ5); test: potentiation of DAMGO-evoked TRPC4 calcium signal – cell-based, HEK293 TRPC4/mu-opioid, Fluo-4 calcium, EC20 DAMGO, dose response (AID 434941;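 active = earlier screen potentiator hit that boosts the TRPC4 ion channel at some dose, with a dose response; inactive = no potentiation, no dose response, or not a prior hit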;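 also: calcium entry triggered by an EC20 dose of DAMGO at the co-expressed mu-opioid receptor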)
[8] = molecular target: Short transient receptor potential channel 4 (Mus musculus) (UniProt Q9QUQ5); test: block of DAMGO-driven TRPC4 calcium entry – cell-based, HEK293 TRPC4/mu-opioid, Fluo-4 calcium, dose response (AID 434942;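 active = primary screen inhibitor hit that blocks the TRPC4 channel at some tested dose, yielding a dose curve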)
[9] = molecular target: Short transient receptor potential channel 6 (Mus musculus) (UniProt Q61143); test: TRPC6 blockade by TRPC4 inhibitor hits – cell-based, HEK293, membrane potential dye, duplicate, selectivity assay for TRPC4 inhibitor project, confirmation (AID 434948;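 active = active in primary screen and both duplicates, each dropping signal beyond three positive-control SD with fluorescence still positive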); settings: HEK293 TRPC6, membrane potential dye fluorescence, at 10 µM; inhibition: active compounds read high, stimulated with maximal-effect acetylcholine unless noted; outcome: stimulated with maximal-effect acetylcholine unless noted
Short transient receptor potential channel 6 (Mus musculus), sequence (Q61143 whole entry, looked up): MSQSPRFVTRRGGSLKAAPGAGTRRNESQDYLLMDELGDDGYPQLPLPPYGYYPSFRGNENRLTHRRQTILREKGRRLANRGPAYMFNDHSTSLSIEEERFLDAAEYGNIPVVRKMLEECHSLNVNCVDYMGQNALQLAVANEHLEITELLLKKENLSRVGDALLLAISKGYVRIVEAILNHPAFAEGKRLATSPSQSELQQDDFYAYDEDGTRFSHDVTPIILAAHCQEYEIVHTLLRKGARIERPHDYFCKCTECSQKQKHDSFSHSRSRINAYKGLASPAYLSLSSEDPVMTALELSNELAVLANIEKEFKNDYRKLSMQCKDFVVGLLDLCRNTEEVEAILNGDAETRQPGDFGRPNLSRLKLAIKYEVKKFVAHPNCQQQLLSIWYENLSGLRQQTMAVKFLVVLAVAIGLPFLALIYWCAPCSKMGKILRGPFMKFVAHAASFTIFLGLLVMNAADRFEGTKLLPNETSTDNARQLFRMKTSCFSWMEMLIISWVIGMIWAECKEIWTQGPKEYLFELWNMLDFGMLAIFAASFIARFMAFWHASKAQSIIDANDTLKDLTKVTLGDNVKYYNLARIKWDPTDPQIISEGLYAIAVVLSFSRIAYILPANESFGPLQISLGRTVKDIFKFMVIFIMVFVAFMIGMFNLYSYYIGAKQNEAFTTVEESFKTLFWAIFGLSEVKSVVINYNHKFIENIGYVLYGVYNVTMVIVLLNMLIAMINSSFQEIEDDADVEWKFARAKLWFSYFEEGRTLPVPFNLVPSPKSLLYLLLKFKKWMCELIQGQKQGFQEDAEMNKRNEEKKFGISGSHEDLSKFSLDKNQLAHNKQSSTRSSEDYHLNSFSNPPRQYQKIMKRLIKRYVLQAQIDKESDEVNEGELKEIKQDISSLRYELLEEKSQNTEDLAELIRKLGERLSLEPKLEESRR

[10] = molecular target: Short transient receptor potential channel 6 (Mus musculus) (UniProt Q61143); test: TRPC6 opening by TRPC4 activator hits – cell-based, HEK293, membrane potential dye, duplicate, selectivity assay for TRPC4 activator project, confirmation (AID 434950;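 active = membrane potential signal rise above negative control mean plus 3 SD in both duplicates, also active in the earlier TRPC4 screen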;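 as to activation: 0% = buffer only wells and 100% = acetylcholine maximal-effect wells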); settings: HEK293 TRPC6, membrane potential fluorescence, at 10 µM; activation: active compounds read high; outcome: activation
[11] = molecular target: Short transient receptor potential channel 6 (Mus musculus) (UniProt Q61143); test: positive modulators of mouse TRPC6 channel – HEK293 cells, membrane potential dye, duplicate, selectivity assay for TRPC4 potentiator project, confirmation (AID 434952;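 active = compound raising the membrane signal above positive-control mean plus 3 SD in both repeats, and a primary screen hit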); settings: HEK293 TRPC6, membrane potential dye fluorescence, at 10 µM; maximal acetylcholine added after compound unless noted
[12] = molecular target: Short transient receptor potential channel 4 (Mus musculus) (UniProt Q9QUQ5); test: calcium flux activators in TRPC4/5HT1a cells, counter-screen for TRPC4 activator project, cell-based, second counter screen, HEK293 TRPC4/5HT1a, Fluo-4 (AID 434977;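 active = calcium signal rise above buffer-control mean plus 5 SD in both duplicates, and also a hit in the primary screen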;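 as to activation: plate controls were assay buffer for no effect and maximal serotonin response for full effect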); settings: Fluo-4 calcium flux, at 10 µM; active compounds read high
[13] = serotonin-gated TRPC4 signal block – cell-based, second counter screen, HEK293 TRPC4/5HT1a, Fluo-4, counter-screen for TRPC4 inhibitor project, confirmation (AID 434978;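 active = primary screen active whose calcium signal fell more than 3 SD beyond the full-serotonin control mean in both duplicate plates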;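 also: serotonin given first at submaximal then at maximal dose after compound preincubation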); settings: Fluo-4 calcium flux, at 10 µM; inhibition: active compounds read high, serotonin added to trigger calcium flux unless noted; outcome: serotonin added to trigger calcium flux unless noted
[14] = system: TRPC4 (mouse), co-expressed with 5HT1a in HEK293; test: enhancement of serotonin-evoked TRPC4 response – cell-based, second counter screen, HEK293 TRPC4/5HT1a, Fluo-4, counter-screen for TRPC4 potentiator project, confirmation (AID 434979;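 active = signal rise over 3 SD above mean of control wells given weak agonist, in both repeats and first screen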); settings: Fluo-4 calcium flux, at 10 µM; outcome: serotonin added at its EC20 dose unless noted; potentiation: active compounds read high, serotonin added at its EC20 dose unless noted
[15] = nonspecific calcium rise without TRPC4 – cell-based, HEK293 mu-opioid receptor line, counter-screen for TRPC4 activator project, confirmation (AID 449723;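 active = hit in primary screen, with calcium signal over 5 SD above buffer well mean in both duplicates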;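 also: counter screen cells carry the mu-opioid receptor alone and lack TRPC4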); settings: HEK293 mu-opioid cells, Fluo-4 calcium fluorescence, at 10 µM; active compounds read high
[16] = nonspecific potentiation of DAMGO calcium response – cell-based, HEK293 mu-opioid receptor line, counter-screen for TRPC4 allosteric potentiator project, confirmation (AID 449724;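 active = calcium signal rise more than 3 SD above the low-dose agonist control mean, in both duplicate plates and the primary screen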); settings: HEK293 mu-opioid receptor cells, Fluo-4 calcium flux, at 10 µM; compound added before EC20 DAMGO stimulus unless noted

Measured: activation

CN(C)C1(CNC(=O)c2ccc(Cl)c(S(=O)(=O)NCc3ccco3)c2)CCCCC1
inactive: [1] | [3] | [4] | [5] | [6] | [7] | [8] | [9] | [11] | [12] | [13] | [14] | [15] | [16]
active: [2] 71% | [10] 36%

CN(C)C1(CNC(=O)Nc2ccc(Cl)c(Cl)c2)CCCCC1
active: [1] 229% | [2] 64% | [12] 29.4% | [15] 42.7%
inactive: [3] | [4] | [5] | [6] | [7] | [8] | [9] | [10] | [11] | [13] | [14] | [16]

COc1ccc(CNCCc2c[nH]c3ccccc23)cc1OC
active: [1] 110% | [10] 28%
inactive: [2] | [3] | [4] | [5] | [6] | [7] | [8] | [9] | [11] | [12] | [13] | [14] | [15] | [16]

CN(C)C=C1C(=O)N(C2CCCCC2)C(=O)N(C2CCCCC2)C1=O
inactive: [2] | [3] | [4] | [5] | [6] | [7] | [8] | [9] inactive [setting not given] | [10] | [11] inactive [setting not given] | [13] inactive [setting not given] | [14] inactive [setting not given] | [16] inactive [setting not given]
active: [1] 83% | [12] 124% | [15] 39.4%

COc1ccc2c(c1O)C13CCN(C)C(C2)C1CCC(=O)C3 (centres undefined)
inactive: [3] | [4] | [5] | [6] | [7] | [8] | [9] inactive [setting not given] | [11] inactive [setting not given] | [12] | [13] inactive [setting not given] | [14] inactive [setting not given] | [15] | [16] inactive [setting not given]
active: [1] 82% | [2] 96% | [10] 27.5%

Cc1ccccc1C(O)(Cc1ccccc1)C1CN2CCC1CC2 (centres undefined)
inactive: [2] | [3] | [4] | [5] | [6] | [7] | [8] | [9] | [11] | [12] | [13] | [14] | [15] | [16]
active: [1] 109% | [10] 51%

COc1ccc(C(CNC(=O)Cc2ccc(Cl)c(Cl)c2)N(C)C)cc1 (centres undefined)
inactive: [3] | [4] | [5] | [6] | [7] | [8] | [9] | [11] | [12] | [13] | [14] | [15] | [16]
active: [1] 120% | [2] 95% | [10] 40.5%

COc1ccc2c(c1O)[C@]13CCN(C)[C@H](C2)[C@@H]1CCC(=O)C3
active: [1] 82% | [2] 99% | [10] 29.5%
inactive: [3] | [4] | [5] | [6] | [7] | [8] | [9] inactive [setting not given] | [11] inactive [setting not given] | [12] | [13] inactive [setting not given] | [14] inactive [setting not given] | [15] | [16] inactive [setting not given]

COc1ccc(CNCCc2ccc3c(c2)OCO3)cc1Br
active: [1] 141% | [10] 47.5% | [12] 27.3%
inactive: [2] | [3] | [4] | [5] | [6] | [7] | [8] | [9] inactive [setting not given] | [11] inactive [setting not given] | [13] inactive [setting not given] | [14] inactive [setting not given] | [15] | [16] inactive [setting not given]

Cc1ccc(Cl)cc1N1CCN(CCN)CC1
active: [1] 131% | [2] 119% | [12] 53.8%
inactive: [3] | [4] | [5] | [6] | [7] | [8] | [9] | [10] | [11] | [13] | [14] | [15] | [16]

Fc1cccc(C2NCCc3[nH]cnc32)c1 (centres undefined)
inactive: [2] | [3] | [4] | [5] | [6] | [7] | [8] | [9] | [10] | [11] | [13] | [14] | [15] | [16]
active: [1] 201% | [12] 53.4%

Cc1nc2ccccn2c1P(=S)(N1CCCCC1)N1CCCCC1
active: [1] 88% | [10] 88% | [12] 87.7% | [15] 74.7%
inactive: [2] | [3] | [4] | [5] | [6] | [7] | [8] | [9] | [11] | [13] | [14] | [16]

O=[N+]([O-])c1ccc(N2CCNCC2)cc1NC1CC1
active: [1] 64% | [2] 67% | [12] 26.6%
inactive: [3] | [4] | [5] | [6] | [7] | [8] | [9] | [10] | [11] | [13] | [14] | [15] | [16]

Cn1c(N2CCNCC2)nc2ccccc21
active: [1] 117% | [2] 92% | [10] 31.5% | [12] 34.7%
inactive: [3] | [4] | [5] | [6] | [7] | [8] | [9] | [11] | [13] | [14] | [15] | [16]
